Shown are actives, neighbours in structure and some others; about 17% of the full set was active somewhere.
S2 tox: reduces viability in counter-screen for ATXN expression inhibitors; Potency, µM (top dose mostly 56.7 µM), usual class: cytotoxic; AID 651635; actives 0.49% (n = 400,000); S2 cells (HEK-293 line with an ATXN2-luciferase reporter) viability, CellTiter-Fluor protease fluorescence, 24 h; further: nearly all actives have a fitted effect of over 40% in size
TDP1 cell CPT: DT40-hTDP1 cell growth loss with CPT; actives 12% (n = 420,000); Potency, µM (series often up to 46.2 µM), usual class: inhibitors; AID 686979; chicken DT40 Tdp1-/-;hTDP1 cells + 20 nM CPT, ATP luminescence, 48 h; further: nearly all actives have a fitted effect of over 55% in size
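Cell growth measured by CellTiter-Glo luminescence after a minimum 48 h, 37 C compound exposure with 20 nM CPT in Tdp1-knockout DT40 cells stably expressing hTDP1, seeded 400/well; qHTS titration format.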
ATXN2 expr inh: ATXN2 expression inhibition; HEK-293 ATXN2-luciferase reporter, luminescence, 24 h; Potency, µM (series often up to 57 µM), most hits filed as inhibitors; actives 0.72% (n = 360,000); AID 1745845; further: nearly all actives have a fitted effect of over 55% in size
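qHTS (up to 57 uM final) was run with 24 h compound exposure of reporter cells at 37 °C. Each well was multiplexed: SteadyGlo luminescence measured ATXN2-luciferase expression after a fluorogenic Gly-Phe-AFC viability readout (25 uM final).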
TGFb SMAD3 inh: blocks TGF-b signaling. HepG2 CAGA-GFP TGF-b/SMAD3 reporter, GFP fluorescence, 18 h; TGF-beta stimulated, 500 pg/mL final. Potency, µM (titrated, usually from 46.1 µM), most hits filed as inhibitors. actives 1.2% (n = 410,000); further: nearly all actives have a fitted effect of over 65% in size
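Read-out: total well GFP (ex488/em500-530) summed from mean per-cell fluorescence. Cells: HEPG2 CAGA-GFP, 1% FBS DMEM, 18 h at 37 degrees C with 500 pg/mL final TGF-beta. Unstimulated wells served as the full-inhibition control; stimulated DMSO wells = 0%.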
HepG2 tox: kills HepG2 cells in TGF-b inhibitor counter-screen | HepG2 CAGA-GFP viability, ATP luminescence, 18 h | Potency, µM (highest dose often 46.1 µM), most hits filed as cytotoxic | actives 0.76% (n = 410,000) | AID 588856
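HepG2 CAGA-GFP cells (1000/well, DMEM with 1% FBS) received compound, then TGF-beta at 500 pg/mL final, and were incubated 18 hours at 37 degrees C. Viability was read by CellTiter-Glo luminescence. Media-only wells were set as complete cell-killing and DMSO as no toxicity.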
TDP1 cell noCPT: qHTS for Inhibitors of human tyrosyl-DNA phosphodiesterase 1 (TDP1): qHTS in cells in absence of CPT | actives 15% (n = 420,000) | DT40 Tdp1-/- hTDP1 cells, no CPT, ATP luminescence, 48 h | Potency, µM (titrated, usually from 46.2 µM), usual class: inhibitors | AID 686978, 2013; further: nearly all actives have a fitted effect of over 55% in size
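Readout: luminescence from CellTiter-Glo after 30 min in the dark at RT. Cells: DT40 Tdp1-/- with stable hTDP1, 400/well. Exposure: compounds alone, ≥48 hr, 37 °C.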
Of the large screens only hits and unclear results are named; the others gave an inactive call. The call rests on the fitted dose curve; in most records, active means well fitted curve in the direction sought with a large enough effect; inconclusive means small, poorly fitted or top-dose-only effect, or another doubt; inactive means no such curve, though single readings can be large; an effect the other way counts as inactive or inconclusive.

CCCn1c(C(O)c2ccc(OC)c(OC)c2)nc2ccccc21 (configuration not stated)	TDP1 cell CPT inconclusive, TGFb SMAD3 inh inconclusive, TDP1 cell noCPT inconclusive
COc1ccc(C(NC(C)=O)c2nccc3cc(OC)c(OC)cc23)cc1OC (configuration not stated)	none
Cc1ccc(S(=O)(=O)N[C@@H](Cc2ccccc2)C(=O)CCl)cc1	S2 tox 32µM, TDP1 cell CPT 2.6µM, ATXN2 expr inh inconclusive, TGFb SMAD3 inh inconclusive, TDP1 cell noCPT 5.2µM
COc1ccc2nc(NC(=O)c3ccc(S(=O)(=O)N4CCCC(C)C4)cc3)sc2c1 (configuration not stated)	TDP1 cell CPT 16µM, TDP1 cell noCPT 12µM
CCOC(=O)C1CCN(C(=O)Cc2ccc(OC)c(OC)c2)CC1	none
CCOc1ccc(Nc2cc(=O)oc3ccccc23)cc1	TDP1 cell CPT 10µM, TDP1 cell noCPT 18µM
Cc1cc(C)nc(NC(=O)/C=C/c2ccc(Cl)cc2Cl)c1	TDP1 cell CPT inconclusive, TDP1 cell noCPT 13µM
CC[C@@]1(c2ccccc2C)C(=O)N(C(=O)OC)N1C(=O)OC	TDP1 cell CPT 13µM, TGFb SMAD3 inh inconclusive, TDP1 cell noCPT inconclusive
Oc1ccc(N2CCN(Cc3nc4ccccc4[nH]3)CC2)cc1	TDP1 cell noCPT inconclusive
COCCCN(C(=S)Nc1cc(Cl)cc(Cl)c1)C(C)c1ccccn1 (configuration not stated)	TDP1 cell CPT inconclusive, TGFb SMAD3 inh inconclusive, HepG2 tox 16µM, TDP1 cell noCPT inconclusive (no result: ATXN2 expr inh)
O=C(c1csnn1)N1CCC2(CC1)CCN(c1ccccn1)CC2	TDP1 cell noCPT inconclusive (no result: S2 tox, ATXN2 expr inh, TGFb SMAD3 inh, HepG2 tox)
Cc1ccc2c(C)nc(N/C(N)=N/S(=O)(=O)c3ccccc3)nc2c1	none
CN(C)C(=O)CN1C(=O)c2cccc3cccc1c23	none (no result: ATXN2 expr inh)
CC1CCC(C(=O)NC(C(=O)N2CCc3ccccc3C2)C(C)C)CC1 (configuration not stated)	TDP1 cell CPT 16µM, TDP1 cell noCPT inconclusive
Cc1cc(C)cc(NC(=O)N2CCC(CN3CCc4ccccc4C3)CC2)c1	TDP1 cell CPT inconclusive, TGFb SMAD3 inh inconclusive, TDP1 cell noCPT 13µM (no result: S2 tox, ATXN2 expr inh)
COc1ccc(C(=O)Nc2ccc(N3CCN(C(=O)c4ccccc4C)CC3)cc2)cc1	TDP1 cell CPT 8.2µM, TDP1 cell noCPT 8.2µM
COc1ccc(Cc2c(-c3ccc(F)cc3)nc3ccc(Br)cn23)c(C)c1	TDP1 cell noCPT inconclusive
CN(C(=O)c1cccc(NC(=O)Cc2ccc(NC(=O)C3CCCN(C(=O)C4CCC4)C3)cc2)c1)C1CCCCC1 (configuration not stated)	S2 tox inconclusive, TDP1 cell CPT 23µM, TDP1 cell noCPT inconclusive
COc1ccc(/C=C(/NC(=O)c2cccc([N+](=O)[O-])c2)C(=O)O)cc1	none
Cc1ccc(-n2nc(C)c3c(C)c(CCC(=O)Nc4ccc(CN5CCCC5)cc4)c(C)nc32)cc1	S2 tox inconclusive, TDP1 cell CPT inconclusive, ATXN2 expr inh inconclusive, TGFb SMAD3 inh inconclusive, TDP1 cell noCPT 12µM
COc1ccc(S(=O)(=O)N2CCN(C(=O)CCNC(=O)c3ccccc3Cl)CC2)cc1	none
CC(=O)c1cc(-c2ccccc2)n(CC(=O)N2CCN(C3CCCC3)CC2)c1C	TDP1 cell CPT inconclusive, TDP1 cell noCPT 23.1µM
Cc1cc2nc(-c3nnnn3Cc3ccccc3)c(=O)[nH]c2cc1C	TDP1 cell CPT inconclusive, ATXN2 expr inh inconclusive, TDP1 cell noCPT 16.4µM (no result: TGFb SMAD3 inh, HepG2 tox)
CC(C)C(NC(=O)C1CCCCC1)C(=O)N1CCN(c2ccc(F)cc2)CC1 (configuration not stated)	TDP1 cell CPT 13µM, TDP1 cell noCPT 16µM
CN(CC(=O)Nc1cccc(F)c1)C(=O)c1ccc(N2CCOCC2)c([N+](=O)[O-])c1	TDP1 cell CPT inconclusive, TDP1 cell noCPT inconclusive
CCOC(=O)c1sc(N(Cc2ccccc2)C(=O)CCl)nc1C	TDP1 cell CPT inconclusive, TGFb SMAD3 inh inconclusive, TDP1 cell noCPT 21µM
O=C1CNC(=O)N1CC(=O)N1CCCc2ccccc21	none
O=C(NCCc1ccccc1)c1ccc2c(c1)N(Cc1ccccc1)C(=O)c1ccccc1S2=O (configuration not stated)	TDP1 cell CPT 29.1µM, TDP1 cell noCPT inconclusive (no result: S2 tox, ATXN2 expr inh)
O=C(C[n+]1cccc(Br)c1)c1ccccc1	none
Cc1ccc(C)c(NC(=O)CN(C)C(=O)c2cc(C3CC3)nn2-c2ccccc2)c1	TDP1 cell CPT 16µM, TGFb SMAD3 inh inconclusive, TDP1 cell noCPT inconclusive (no result: ATXN2 expr inh)
OCC1(Cc2cccc(C(F)(F)F)c2)CCN(Cc2cc3ccccc3o2)CC1	TDP1 cell CPT inconclusive, TGFb SMAD3 inh inconclusive, TDP1 cell noCPT 16.4µM
COc1ccccc1C(=O)NCCn1cc(SCC(=O)Nc2nnc(C)s2)c2ccccc21	TDP1 cell CPT inconclusive
C=CCn1c(SCC(=O)c2ccc(O)c(O)c2)nnc1-c1cccc(OC)c1	S2 tox inconclusive, TDP1 cell CPT 15µM, TDP1 cell noCPT 15µM
Cc1cccc(Cn2cnc3c(nnn3Cc3ccccc3F)c2=O)c1	TDP1 cell CPT inconclusive, TDP1 cell noCPT 28µM
Cc1ccsc1C(=O)OCC(=O)N1CCN(c2ccccc2)CC1	TDP1 cell noCPT inconclusive
Cc1occc1C(=O)N1CCN(S(=O)(=O)c2ccc(F)cc2)CC1	none
CCN(C(=O)COC(=O)C1CCC(C(C)(C)C)CC1)c1c(N)n(Cc2ccccc2)c(=O)[nH]c1=O (configuration not stated)	TDP1 cell CPT 21µM, ATXN2 expr inh inconclusive, TDP1 cell noCPT 16µM (no result: S2 tox)
CCOc1ccc(CCNS(=O)(=O)c2cc3c(cc2C)NC(=O)CO3)cc1OCC	TDP1 cell noCPT inconclusive
CC(Nc1ccc(-c2nc(-c3ccccn3)no2)cc1[N+](=O)[O-])c1ccccc1 (configuration not stated)	none
CC(C)CCC(O)(c1ccccc1)C(CN1CCOCC1)c1ccccc1 (configuration not stated)	TDP1 cell CPT 18µM, ATXN2 expr inh inconclusive, TGFb SMAD3 inh inconclusive, TDP1 cell noCPT 16µM
CCCCc1ccc(N2C(=NC(=O)C3CCCO3)SC3CS(=O)(=O)CC32)cc1 (configuration not stated)	none
COC(=O)c1ccc(OCCCCN2CC(C)OC(C)C2)cc1 (configuration not stated)	TDP1 cell noCPT inconclusive
COc1ccc(NC(=O)CN2C(=O)COc3ccc(C)cc32)cc1	none
CCOC(=O)C1CCN(C(=O)c2cc3c(-c4ccc(OC)c(OC)c4)nn(C)c3s2)CC1	TDP1 cell CPT 16µM, TDP1 cell noCPT 21µM
